Assay results taken from PubChem BioAssay (NCATS).
Results filed as inconclusive are left out. The source made the active and inactive calls. The call rests on the fitted dose curve; in most records, active means well fitted cell-killing curve with a large enough effect; inconclusive means small, poorly fitted or top-dose-only effect, or effect the other way; inactive means flat fitted curve, though single readings scatter. Where a SMILES comes first, the peptide text is derived from it. The star is where a group is joined. PhAc = O=C(Cc1ccccc1)*

Columns and labels:
Assay in all cases: Primary qHTS to identify gynecologic anti-cancer compounds using libraries of approved drugs and bioactive compounds (AID 1345084); further: nearly all actives have a fitted effect of over 55% in size
[1] = tested on: C33A; conditions: Gynecologic cancer cell panel viability, ATPlite luminescence, 48 h; series mostly up to 57.5 µM
Procedure, shortened: (§1)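 Five-point cytotoxicity, 48 h drug exposure at 37 C, 5% CO2, on cells seeded 16 h beforehand. ATP content read by ATPlite luminescence.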

[2] = tested on: CAOV3; conditions: Gynecologic cancer cell panel viability, ATPlite luminescence, 48 h; series mostly up to 57.5 µM
Procedure, shortened: as §1

[3] = tested on: CASKI; conditions: Gynecologic cancer cell panel viability, ATPlite luminescence, 48 h; series mostly up to 57.5 µM
Procedure, shortened: as §1

[4] = tested on: Es-2; conditions: Gynecologic cancer cell panel viability, ATPlite luminescence, 48 h; series mostly up to 57.5 µM
Procedure, shortened: as §1

[5] = tested on: HeLa; conditions: Gynecologic cancer cell panel viability, ATPlite luminescence, 48 h; series mostly up to 57.5 µM
Procedure, shortened: as §1

[6] = tested on: Hek293T; conditions: Gynecologic cancer cell panel viability, ATPlite luminescence, 48 h, control line for the selectivity index; series mostly up to 57.5 µM
Procedure, shortened: as §1

[7] = tested on: JEG-3; conditions: Gynecologic cancer cell panel viability, ATPlite luminescence, 48 h; series mostly up to 57.5 µM
Procedure, shortened: as §1

[8] = tested on: OV90; conditions: Gynecologic cancer cell panel viability, ATPlite luminescence, 48 h; series mostly up to 57.5 µM
Procedure, shortened: as §1

[9] = tested on: PA-1; conditions: Gynecologic cancer cell panel viability, ATPlite luminescence, 48 h; series mostly up to 57.5 µM
Procedure, shortened: as §1

[10] = tested on: SKOV3; conditions: Gynecologic cancer cell panel viability, ATPlite luminescence, 48 h; series mostly up to 57.5 µM
Procedure, shortened: as §1

[11] = tested on: Tov-21-G; conditions: Gynecologic cancer cell panel viability, ATPlite luminescence, 48 h; series mostly up to 57.5 µM
Procedure, shortened: as §1

[12] = tested on: Tov112D; conditions: Gynecologic cancer cell panel viability, ATPlite luminescence, 48 h; series mostly up to 57.5 µM
Procedure, shortened: as §1

Measured: Potency

COC(=O)C1=COC(O[C@@H]2O[C@H](CO)[C@@H](O)[C@H](O)[C@H]2O)C2C(C)C(=O)CC12 (stereo not given in full)
inactive: all assays above

CN1CCc2cc(Cl)c(O)cc2[C@@H](c2cccc3c2OCC3)C1
inactive: all assays above

CCC/C=C/C=C/C1CC(O)C(O)C(=O)C1CO (stereo not given)
inactive: all assays above

C/C(=C\CC[C@H](CO)[C@@H]1CC[C@]2(C)C3=C(CC[C@@]12C)[C@@]1(C)CCC(=O)C(C)(C)C1CC3)C(=O)O (stereo not given in full)
inactive: all assays above

C[C@H](O)C(O)(C(=O)OCc1ccccc1NC(=O)CCC(N)C(=O)O)[C@H](C)O (stereo not given in full)
inactive: all assays above

C/C=C1/CC2C(=O)Nc3cc(O)c(OC)cc3C(=O)N2C1 (stereo not given)
inactive: all assays above

O=C(C1OC1/C=C/c1ccc2c(c1)OCO2)N1CCCCC1 (stereo not given)
inactive: all assays above

CCOC(=O)CNC(=O)[C@@H]1CCCN1C(=O)Cc1ccccc1 (PhAc-Pro-Gly-OEt)
inactive: all assays above

CC1=C2C[C@H]3OC(=O)[C@H](O)[C@@]4(O)[C@@H](C)[C@@H](O)[C@H](O)C([C@@]2(C)[C@H](O)[C@@H](O)C1)[C@@]34C (stereo not given in full)
inactive: all assays above

N[C@@H](CC(=O)Nc1ccc(Oc2cc(F)c(F)cc2Br)cc1)C(=O)O
inactive: all assays above

CCC(C)/C=C(C)/C=C/C(=O)C1CCC(O)C(C)(O)C1=O (stereo not given)
inactive: all assays above

CC(C)C(NC(=O)c1ccc(O)cc1)C(=O)N1CCCC1C(=O)Nc1c(O)cccc1C(=O)O (stereo not given)
inactive: all assays above

CC(=O)/C=C/C1(O)C(C)=CC(=O)CC1(C)C (stereo not given)
inactive: all assays above

CC1C(O)C(O)C2C(C(=O)OCCc3ccc(O)cc3)=COC(O[C@@H]3O[C@H](CO)[C@@H](O)[C@H](O)[C@H]3O)C12 (stereo not given in full)
inactive: all assays above

CC(C)c1cc2c(c(O)c1O)[C@@]13CCCC(C)(C)C1[C@@H](O)[C@@H]2OC3=O (stereo not given in full)
inactive: all assays above
